# Reference: the OligoGym collection
# Molecular target: TNKS
# Test: pooled miR-30 sensor sort-seq; sequence = guide strand
# Conditions: shRNA
row,Sequence,sensor-assay potency score (higher = more potent)
1,TTGCATGAACATCAGCACCATG,-0.893
2,TATAGGTGTACTCTCACTCAGA,-0.676
3,TTTAATAGCAGCTTCATGCAGA,0.637
4,TACTCTACAACAGACACGCGGT,-0.0381
5,TTTCATTAACATTTGCTCCTTT,0.974
6,TTCTCGAATAGTACTTTGCATC,-0.948
7,TTTTGCTGAAGGATCTGCCAGG,-0.435
8,TAACTTTAGCTAAGTCTGCTTC,-0.439
9,TGTTCTACAACATCCTTCCTTC,0.712
10,TTAGCTAAGTCTGCTTCTCTGG,-0.647
11,ATGAACATCAGCACCATGCTGA,0.272

# Molecular target: TNP2
# Test: as above
# Conditions: shRNA
row,Sequence,sensor-assay potency score (higher = more potent)
1,TTGCCTTCCAAGTTCTTTCTGT,0.0693
2,TTGTACACCTGCTGGATCCTCT,-0.394
3,AAGTTCTTTCTGTTCTTGGGGC,-0.319
4,TTTCTGTTCTTGGGGCAGCGGC,-1.14
5,TTTTGTGGCGCTTTGGTGGTGG,0.492
6,TACACCTGCTGGATCCTCTTGG,0.0749
7,TCTGTCTGCAACTCTGGCTGAA,-0.415
8,TTCTTTCTGTTCTTGGGGCAGC,-0.411
9,TTTGGTGGTGGACTAGTGTTGG,-0.0566
10,TTGGTTTTGTACACCTGCTGGA,0.278
11,TGGACTAGTGTTGGGACTCTGG,-0.968
12,TGGTTTTGTACACCTGCTGGAT,-0.833
